# Screening data: PubChem, several laboratories
# Sampled rows, rich in hits. Any-hit rate of the full collection: about 32%.
# CYP2C9 inhib – human CYP2C9 inhibition | AID 777 | inhibition, % at 5 µM | actives 20% (n = 96,000) | CYP2C9 Supersomes, luciferin-H conversion, luminescence | P11712;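 active means blocking of liver enzyme CYP2C9 beyond about 50% at 5 µM, limit read from the data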
# Target sequence (P11712 whole entry, looked up): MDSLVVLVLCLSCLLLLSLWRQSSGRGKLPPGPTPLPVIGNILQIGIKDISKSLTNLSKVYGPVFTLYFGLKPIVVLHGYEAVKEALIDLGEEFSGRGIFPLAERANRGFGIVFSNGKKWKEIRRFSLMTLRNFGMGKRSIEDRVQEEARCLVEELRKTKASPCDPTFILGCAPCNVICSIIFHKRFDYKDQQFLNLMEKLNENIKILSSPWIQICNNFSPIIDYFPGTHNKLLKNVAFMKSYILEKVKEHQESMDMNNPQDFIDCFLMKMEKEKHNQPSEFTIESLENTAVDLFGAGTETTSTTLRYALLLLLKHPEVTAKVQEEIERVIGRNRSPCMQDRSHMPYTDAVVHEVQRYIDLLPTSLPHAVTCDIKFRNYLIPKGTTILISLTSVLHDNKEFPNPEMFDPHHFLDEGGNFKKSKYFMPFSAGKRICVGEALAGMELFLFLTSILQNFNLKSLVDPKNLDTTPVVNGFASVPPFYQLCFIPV
# CYP2C19 inh – blocks human cytochrome P450 2C19 | AID 778 | CYP2C19 Supersomes, luciferin-H EGE luminescence, 30 min | P33261 | actives 21% (n = 96,000) | inhibition, % at 5 µM;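 active means CYP2C19 inhibition above a set limit at 5 µM in the primary screen, cut at about 50% in these data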;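 further: plate controls were negative control wells for no effect and 2.5 mM tranylcypromine positive control for full effect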
# CYP2C19 act – increases human CYP2C19 enzyme activity. 96,000 tested, under 10 active. recombinant CYP2C19, luciferin-H EGE luminescence; stronger effect = higher value; 0 = fully inhibited enzyme, 1 = untreated enzyme. activation factor at 5 µM;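 active means activation factor of at least 2 at 5 µM in the primary screen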;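 further: 0 = wells with 2.5 mM tranylcypromine and 1 = vehicle-only wells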
# PostGolgi ctrl – inhibits growth of the yeast control strain; actives 5% (n = 98,000); AID 738; inhibition, % at 10 µM; efflux-deficient yeast background strain, growth absorbance A615, 16 h
# PostGolgi yeast – growth inhibition of a yeast mutant, post-Golgi transport screen; post-Golgi transport phenotypic cell assay; inhibition, % at 10 µM; actives 0.9% (n = 98,000);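 further: yeast cells grown in 1536-well plates; yeast grown about 18 h at 30C before absorbance read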
# CYP2C9 act – CYP2C9 (human) activation | actives 1.4% (n = 96,000) | AID 1024 | activation factor at 5 µM | recombinant CYP2C9, luciferin-H conversion, luminescence; stronger effect = higher value; factor 1 = untreated enzyme, 0 = blocked | P11712;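 active means activation factor of 2 or more for CYP2C9 at a 5 µM dose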;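 further: 0 = sulfaphenazole-blocked wells and 1 = vehicle-only wells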
# Active calls of the source: *; · = no result shown. Unless noted, no stated cut-off is given here; in the data, active means inhibition above about 30%; inactive means the rest.
SMILES,CYP2C9 inhib,CYP2C19 inh,CYP2C19 act,PostGolgi ctrl,PostGolgi yeast,CYP2C9 act
CCc1ccc2[nH]c(=O)c(CN(Cc3ccccc3OC)Cc3nnnn3Cc3ccco3)cc2c1,96*,58*,0.4,27,4,0
CCOC(=O)N1CCC(NC(=O)CCc2nc(-c3ccc(C)cc3)no2)CC1,73*,41,0.6,5,-4,0.3
O=C(OCCN1C(=O)c2ccccc2C1=O)c1cccc(OC(F)F)c1,26,90*,0.1,36*,2,0.7
CC(=O)Cc1nsc(Nc2ccccc2)n1,18,77*,0.2,-12,0,0.8
Cc1ccc(CNc2ccc3c(c2)OCO3)cc1,10,22,0.8,10,2,0.9
Cc1cc(NC(=O)CSc2nc3cc(Cl)ccc3s2)no1,3,2,1,-1,-4,1
CC(O)CCC(=O)NCCNC(=O)CCC(C)O (stereo not given),-15,-18,1.2,·,·,1.1
CCOc1c(Br)cc(CNc2ncn[nH]2)cc1OC,-5,17,0.8,4,11,1
CCOC(=O)C1=C(c2ccccc2)OC(N)=C(C#N)C1C(C)C (stereo not given),10,32,0.7,12,2,0.9
CCCS(=O)(=O)N1CCC(C(=O)NCc2ccccc2Cl)CC1,-60,-2,1,3,-2,1.6
O=C(C1CCCN1S(=O)(=O)c1cccc2cccnc12)N1CCc2ccccc2C1 (stereo not given),15,20,0.8,-6,4,0.8
CCOC(=O)CSc1nnc(-c2ccc(OC)cc2)n1CC,27,14,0.9,4,-1,0.7
Cc1ccc(-c2nnn(CC(=O)N(CC(=O)NCc3ccccc3)c3cccc(C)c3C)n2)o1,78*,41,0.6,4,4,0.2
COc1ccc(-c2noc(CCCC(=O)Nc3ccc(C(N)=O)cc3)n2)cc1,10,-7,1.1,12,0,0.9
COc1cc(C(=O)OC(C)CN2CCOCC2)cc(OC)c1OC (stereo not given),28,37,0.6,22,-4,0.7
COCCn1c(SCC(=O)N2CCCC2)nnc1-c1ccoc1C,22,7,0.9,11,8,0.8
O=C(Oc1ccccc1)c1ccc(-n2cnnn2)cc1,22,69*,0.3,-9,26,0.8
O=C(CSc1nnc(-c2ccc3c(c2)OCCO3)o1)N1CCCC1,18,28,0.7,8,0,0.8
CC1CCCC(C)N1C(=O)CSc1nnc(C2CCCCC2)o1 (stereo not given),12,59*,0.4,-4,-3,0.9
Cc1cccc(NC(=O)CCSc2nc(C)cc(C)n2)c1,-169,52*,0.5,26,-1,2.7*
CCCC(=O)Nc1ccc2c(c1)nc(CN1CCCCC1)n2C,7,-1,1,0,1,0.9
COc1cc(C(=O)OCC(=O)Nc2c(F)c(F)c(F)c(F)c2F)cc(OC)c1OC,35,78*,0.2,-3,-2,0.6
COC(=O)C(CC(C)C)NC(=O)CSc1nc(-c2ccccc2)c(C#N)c(=O)[nH]1 (stereo not given),88*,65*,0.3,-1,7,0.1
CC(=O)N=c1sccn1CC(=O)c1ccc([N+](=O)[O-])cc1,14,24,0.8,-3,10,0.9
O=C(C1CCN(S(=O)(=O)c2cccs2)CC1)N1CCN(c2ccccc2)CC1,3,-6,1.1,1,-12,1
SMILES,CYP2C9 inhib,CYP2C19 inh,CYP2C19 act,PostGolgi ctrl,PostGolgi yeast,CYP2C9 act
COc1ccc(NC(=O)c2ccc(N(C)S(C)(=O)=O)cc2)cc1OC,-28,30,0.7,0,-6,1.3
CCOc1ccccc1-c1nc(-c2ccc(NC(=O)Cc3ccccc3OC)cc2)no1,-104,52*,0.5,4,2,2*
O=C(CSc1nnnn1C1CCCC1)Nc1ccc(F)cc1,10,31,0.7,11,8,0.9
Cc1ccc(O)c(NC(=O)c2cccc(S(=O)(=O)N3CCCCC3)c2)c1,53*,59*,0.4,14,1,0.5
CS(=O)(=O)c1cc([N+](=O)[O-])c(Sc2nc3ccccc3[nH]2)c([N+](=O)[O-])c1,12,69*,0.3,-1,12,0.9
Cc1ccc(S(=O)(=O)c2nc(Nc3ccccc3N3CCOCC3)sc2Cl)cc1,-16,-20,1.2,3,6,1.2
COc1ccc(Nc2nnc(-c3ccc(N4CCOCC4)c([N+](=O)[O-])c3)c3ccccc23)cc1,53*,17,0.8,20,-2,0.5
CCOC(=O)c1c(C=O)c(C)n(Cc2ccccc2)c1C,70*,49,0.5,10,0,0.3
O=C1CC(c2ccccc2)CN1C(=O)c1ccccc1 (stereo not given),-10,52*,0.5,6,-1,1.1
COc1ccc(S(=O)(=O)NCCSc2ccc(C)cc2)cc1OC,-25,82*,0.2,0,-6,1.2
Cc1nc(N2CCN(Cc3nc4ccccc4[nH]3)CC2)c2oc3ccccc3c2n1,92*,84*,0.2,2,-19,0.1
CCCCCC(=O)Nc1cc2[nH]c(=O)cc(COC)c2cc1C,14,0,1,-4,4,0.9
O=C(O)CC1SC(=Nc2ccccc2)N(c2ccccc2)C1=O (stereo not given),-17,-1,1,-4,5,1.2
O=C1C2CC=CCC2C(=O)N1c1n[nH]c(CCc2ccccc2)n1 (stereo not given),-14,10,0.9,10,34*,1.1
CCOC(=O)C1CCCN(Cc2cc(Br)ccc2OC)C1 (stereo not given),63*,79*,0.2,2,2,0.4
Cc1onc(-c2c(Cl)cccc2Cl)c1C(=O)Nn1cnnc1,13,-4,1,-3,-2,0.9
C=CCN(CC=C)Cc1c(C)[nH]c2ccc(C(=O)OCC)cc2c1=O,18,14,0.9,2,11,0.8
O=C(Cc1ccc(Br)cc1)N1CCN(c2ccc(F)cc2)CC1,76*,97*,0,9,-4,0.2
CCOC(=O)c1ccc(N/C(=N\S(=O)(=O)c2ccccc2C)c2ccccc2)cc1,31,23,0.8,22,0,0.7
CCOC(=O)C(NC(C)=O)C(OC(C)=O)c1cccc(N(CCO)CCO)c1 (stereo not given),0,-2,1,7,6,1
